Values without a mark were called inactive.
system: HCC1569; test: H1.0 immunofluorescence intensity relative to DMSO (% of DMSO); higher = stronger H1.0 induction, active = 140 or more; conditions: concentration: 10 µM; 24 h
Outline: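 HCC1569 and TDF cells (800 per well, 384-well plates, RPMI with 10% FBS) were treated with compounds at 10 µM for 24 h at 37 °C, in triplicate. Cells were fixed in 3.7% formaldehyde and stained with a rabbit anti-H1.0 antibody, an AlexaFluor 647 secondary and DAPI; six fields per well were imaged at ×10. H1.0 nuclear intensity or cell number is expressed as percent of the plate DMSO control, taking the median of replicates. HCC1569 values were smoothed for positional effects.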
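Also: TDF is a line of transformed human dermal fibroblasts of mesenchymal origin.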

Row | SMILES | H1.0 immunofluorescence intensity
1 | N[C@H](C(=O)O)c1cccc(O)c1 [(S)-3-Hydroxyphenylglycine] | 100
2 | CCCCCCCCC=CCC=CCC=CCCCC(=O)NCCO [Mead ethanolamide] | 96.2
3 | O=C(O)Cc1sc(-c2ccccc2)nc1-c1ccc(Cl)cc1 [Fentiazac] | 116
4 | CN1CCN(CC(=O)N2c3ccccc3C(=O)Nc3cccnc32)CC1.Cl.Cl [Pirenzepine.2HCl] | 106
5 | CC(CCc1ccc(O)cc1)NCCc1ccc(O)c(O)c1.Cl (stereo not given) [Dobutamine.HCl] | 105
6 | Br.Br.NC(N)=NCCSSCCN=C(N)N [Guanidinoethyl disulfide dihydrobromide] | 98.8
7 | CN(C)CCCOC1C(C(O)CO)OC2OC(C)(C)OC21.Cl (stereo not given) [Amiprilose hydrochloride] | 91.5
8 | Cc1cccc(Nc2ccccc2C(=O)O)c1C [Mefenamic acid] | 90.5
9 | CCn1nc(C(=O)O)c(=O)c2cc3c(cc21)OCO3 [Cinoxacin] | 97.5
10 | CN1C(=O)CC(C(=O)O)C1c1cccnc1 (stereo not drawn) [Trans-4-Cotininecarboxylic acid] | 85.3
11 | COC(=O)C1C2CC3c4[nH]c5cc(OC)ccc5c4CCN3CC2CC(OC(=O)c2cc(OC)c(OC)c(OC)c2)C1OC (single isomer, unassigned; (-)) [(-)-Isoreserpine] | 98
12 | CC12C=Cc3occc3C1CCC13CC(=O)C(CCC12)C3 (stereo not given) [16-Oxokahweol] | 99.3
13 | CCCCCC=CCC=CCC=CCC=CCCCCCC(=O)O [7(Z), 10(Z), 13(Z), 16(Z)-Ocosatetraenoic Acid] | 106
14 | O=C(Nc1nc2ccccc2n1CCN1CCOCC1)c1cccc([N+](=O)[O-])c1 [IRAK-1/4 Inhibitor] | 117
15 | O=c1cc(-c2ccc(O)cc2)oc2cc(OC3OC(CO)C(O)C(O)C3O)c(C3OC(CO)C(O)C(O)C3O)c(O)c12 (stereo not given) [Saponarin] | 94.4
16 | COc1ccc(COc2ccc(Cc3cnc(N)nc3N)cc2OC)cc1 [cFMS Receptor Tyrosine Kinase Inhibitor] | 130
17 | Cl.Cl.O=C(O)COCCN1CCN(C(c2ccccc2)c2ccc(Cl)cc2)CC1 (stereo not given) [Cetirizine 2HCl] | 104
18 | O=C(O)CN(CCOCCOCCN(CC(=O)O)CC(=O)O)CC(=O)O | 88.9
19 | CN1CCN(C2Cc3ccccc3Sc3ccc(Cl)cc32)CC1.O=C(O)C=CC(=O)O (stereo not given) [Clorotepine maleate] | 118
20 | Cl.c1ccc(-n2c(C3=NCCN3)cc3ccccc32)cc1 | 101

Row | SMILES | H1.0 immunofluorescence intensity
21 | CCCCCC(O)C=CC1C(O)CC(O)C1CC=CCCCC(=O)O (racemic) | 99.4
22 | CCCN(CCC)C(=O)C(CCC(=O)O)NC(=O)c1ccccc1 (stereo not given) [Proglumide] | 88
23 | CC(C)NCC(O)COc1ccc(CCOCC2CC2)cc1.Cl (stereo not given) [Betaxolol hydrochloride] | 89.4
24 | O.c1cnc2c(c1)ccc1cccnc12 [1,10-Phenanthroline monohydrate] | 93.9
25 | COc1cc(Cc2cnc(N)nc2N)cc(OC)c1OC [Trimethoprim] | 107
26 | CC(C)=CCC(O)C1=CC(=O)c2c(O)ccc(O)c2C1=O (stereo not given) [Shikonin] | 111
27 | CCCCCCCCC=CCCCCCCCC(=O)O [9(E)-Octadecenoic acid] | 101
28 | CCOC(=O)c1cnc2c(cnn2CC)c1NN=C(C)C.Cl [Etazolate hydrochloride] | 99.5
29 | COc1cc(C2CC(=O)c3c(O)cc(O)cc3O2)ccc1O (stereo not given) [Homoeriodictyol] | 88.7
30 | NC(N)=NC(N)=Nc1ccccc1 [1-Phenylbiguanide] | 84.1
31 | COc1cc(NS(C)(=O)=O)ccc1Nc1c2ccccc2nc2ccccc12.Cl [Amsacrine hydrochloride] | 113
32 | CCCCCC(O)C=CC1OC(O)CC(O)C1CC=CCCCC(=O)O (stereo not given) [Thromboxane B2] | 97.9
33 | CCCCCC(=O)C=CC=CCCCCCCCC(=O)O [13-Ketooctadecadienoioc acid] | 103
34 | NS(=O)(=O)c1cc(C2(O)NC(=O)c3ccccc32)ccc1Cl (stereo not given) | 104
35 | COc1cc(=O)n(C)c2c(OCC(O)C(C)(C)O)cccc12 (stereo not given) [Foliosidine] | 93.7
36 | NC(=O)C(=O)[O-].[Na+] [Sodium Oxamate] | 93.5
37 | O=C1CC(c2ccc(O)c(O)c2)Oc2cc(OC3OC(CO)C(O)C(O)C3O)cc(O)c21 (stereo not given) [Eriodictyol-7-O-glucoside] | 89.3
38 | CN1CCN(c2nc3cc(C(F)(F)F)ccc3n3cccc23)CC1.O=C(O)C=CC(=O)O | 113
39 | COCC(=O)NCC=Cc1ccc2ncnc(Nc3ccc(Oc4ccc(C)nc4)c(C)c3)c2c1 | 158 (active)
40 | CN1C(CC(=O)c2ccccc2)CCCC1CC(O)c1ccccc1.Cl (stereo not drawn) [alpha-Lobeline hydrochloride] | 103
